# Experimental data published in the supplement of paper PMC9135407.
# Values joined by “and” are separate entries in the source; they are usually repeats but may differ in a detail not shown here. Equal entries are not always repeated. Structures can show the parent of a compound that is named as a salt. Out of some 5,800 compounds screened, about 620 (11%) showed activity. The entries come from a sample that favours actives as a whole. Unmarked numbers belong to inactive results.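 The calls were made as follows: active = score above a cut-off or among the top three wells of a plate; in these data no inactive exceeds 0.85.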
# Test system: primary human hepatic stellate cells (donor 1)
# Assay: scaled lipid accumulation score (0 = DMSO-like, 1 = nortriptyline-like); higher = stronger HSC inactivation (lipid re-accumulation), active = hit call of the paper
# Conditions: 48 h
# [1] = library stock concentration: 1 mM
# [2] = library stock concentration: 3.33 mM
# [3] = library stock concentration: 10 mM
# [4] = library stock concentration: 80 uM
# [5] = library stock concentration: 400 uM
# [6] = library stock concentration: 2 mM
# [7] = library stock concentration: 6.4 mM
smiles,measurement,setting,value
N[C@@H](Cc1ccc(O)c([N+](=O)[O-])c1)C(=O)O [Nitrotyrosine],scaled lipid accumulation score,[1],0.016
CC(C)NCCCn1c(Sc2cc3c(cc2I)OCO3)nc2c(N)ncnc21 [listing 1 of 2 here],scaled lipid accumulation score,[2],0.728
CC(C)NCCCn1c(Sc2cc3c(cc2I)OCO3)nc2c(N)ncnc21 [listing 2 of 2 here],scaled lipid accumulation score,[3],0.881 (active)
O=C(CCc1ccc(O)c(O)c1)N[C@@H](CC(=O)OCc1ccccc1)C(=O)OCc1ccccc1,scaled lipid accumulation score,[1],≤ 0
COCCOc1ccc2c(c1)ncn2-c1ccc2cccc(N3CCC(N)CC3)c2n1 [listing 1 of 2 here],scaled lipid accumulation score,[3],0.937 (active)
CC1(COc2ccc3c(c2)ncn3-c2ccc3cccc(N4CCC(N)CC4)c3n2)COC1 [listing 1 of 2 here],scaled lipid accumulation score,[2],0.869 (active)
NC1CCN(c2cccc(Cl)n2)CC1,scaled lipid accumulation score,[3],0.62 and 0.499
CC1(COc2ccc3c(c2)ncn3-c2ccc3cccc(N4CCC(N)CC4)c3n2)COC1 [listing 2 of 2 here],scaled lipid accumulation score,[3],0.404
COCCOc1ccc2c(c1)ncn2-c1ccc2cccc(N3CCC(N)CC3)c2n1 [listing 2 of 2 here],scaled lipid accumulation score,[4],≤ 0
same,scaled lipid accumulation score,[5],0.202
same,scaled lipid accumulation score,[6],0.523
same,scaled lipid accumulation score,[2],0.785
same,scaled lipid accumulation score,[3],0.832
COc1c2c(nc3ccccc13)OC(C(C)(O)CO)C2 (stereo not drawn) [Dubinidine],scaled lipid accumulation score,,≤ 0
O=C(O)CCCC=CCC1C(O)CC(O)C1C=CC(O)COc1cccc(C(F)(F)F)c1 [15(S)-Fluprostenol],scaled lipid accumulation score,[1],≤ 0
CCCCCCCCC=CCCCCCCCCOCCOP(=O)([O-])OCC[N+](C)(C)C [Oleyloxyethyl Phosphorylcholine],scaled lipid accumulation score,[1],≤ 0
CC/C=C\C/C=C\C/C=C\C/C=C\CCCCCCC(=O)OCC [.omega.-3 Arachidonic Acid ethyl ester],scaled lipid accumulation score,[1],≤ 0
CCCCCCCCCCCCCCCCCCCCCCCCC(=O)OC [Pentacosanoic Acid methyl ester],scaled lipid accumulation score,[1],≤ 0
CCCc1cc(C(=O)c2ccc(-c3ccccc3)cc2)ccc1OCCCN1CCCc2c(OC(C)(C)C(=O)O)cccc21,scaled lipid accumulation score,[1],≤ 0
CCCCCCCCC=CCCCCCCCCCCCC(N)=O [13-Docosenamide],scaled lipid accumulation score,[1],≤ 0
[O-][n+]1cccc(CO)c1,scaled lipid accumulation score,[3],≤ 0
CCCCC/C=C\C/C=C\C/C=C\C/C=C\CCCC(=O)OC(CO)CO [2-Arachidonoyl Glycerol],scaled lipid accumulation score,[1],≤ 0
CCCCC/C=C\C/C=C\C/C=C\C/C=C\CCCC(=O)OC(CO)CO [2-Arachidonoylglycerol],scaled lipid accumulation score,[1],0.011
CCCCCCCCCCCCCCCCn1cc[n+](Cc2ccccc2)c1C,scaled lipid accumulation score,[4],≤ -0.001
same,scaled lipid accumulation score,[5],≤ -0.001
same,scaled lipid accumulation score,[6],≤ -0.001
same,scaled lipid accumulation score,[3],0.213 and 0.435
"CCCCCCCCCCCCCCCCn1cc[n+](Cc2ccccc2)c1C [eEF-2 Kinase Inhibitor, NH125]",scaled lipid accumulation score,[2],0.247
CCCCCCCCCCCCC[N+](C)(C)Cc1ccccc1 [Benzalkonium chloride],scaled lipid accumulation score,[3],0.182
CCCCCCCCCCCCCCCCn1cc[n+](Cc2ccccc2)c1C.[I-],scaled lipid accumulation score,[2],0.92 (active)
CC/C=C\C/C=C\C/C=C\CCCCCCCC(=O)N[C@@H](Cc1ccc(O)cc1)C(=O)O [N-(.alpha.-Linolenoyl) Tyrosine],scaled lipid accumulation score,[1],≤ 0
"CCCCC/C=C\C=C\CCCCCCCCC(=O)O [10(E),12(Z)-Conjugated Linoleic Acid]",scaled lipid accumulation score,[1],0.069
CCC=CCC=CCC=CCC=CCCCCC(=O)OCC [Stearidonic Acid ethyl ester],scaled lipid accumulation score,[1],≤ 0
CC(=O)N[C@@H](CSC/C=C(\C)CC/C=C(\C)CC/C=C(\C)CCC=C(C)C)C(=O)O [N-acetyl-S-geranylgeranyl-L-Cysteine],scaled lipid accumulation score,[1],≤ 0 and ≤ -0.021
CCOC(=O)N1CCC(=C2c3ccc(Cl)cc3CCc3cccnc32)CC1 [Loratidine],scaled lipid accumulation score,[3],0.128
Cc1cncc(CN2CCC(=C3c4ccc(Cl)cc4CCc4cccnc43)CC2)c1 [Rupatadine Fumarate],scaled lipid accumulation score,[2],0.371
CCOC(=O)N1CCC(=C2c3ccc(Cl)cc3CCc3cccnc32)CC1 [Loratadine],scaled lipid accumulation score,[2],≤ 0
same,scaled lipid accumulation score,library stock concentration: 5.2 mM,≤ 0
same,scaled lipid accumulation score,[3],≤ 0 and 0.008
CCOC(=O)N1CCC(=C2c3ccc(Cl)cc3CCc3cccnc32)CC1,scaled lipid accumulation score,[3],≤ 0
Clc1ccc2c(c1)CCc1cccnc1C2=C1CCNCC1 [Desloratadine],scaled lipid accumulation score,[2],0.268
same,scaled lipid accumulation score,[3],0.837
Cc1cccc(CN2CCN(C(c3ccccc3)c3ccc(Cl)cc3)CC2)c1 (stereo not drawn) [Meclozine dihydrochloride],scaled lipid accumulation score,,0.368
Cc1cncc(CN2CCC(=C3c4ccc(Cl)cc4CCc4cccnc43)CC2)c1.O=C(O)C=CC(=O)O [Rupatadine Fumarate],scaled lipid accumulation score,[3],0.862 (active)
Clc1ccc2c(c1)CCc1cccnc1C2=C1CCNCC1,scaled lipid accumulation score,[3],1.52 (active)
C(=C(\CCNC1)/C1)(/c2c(cccn2)CC3)\c(ccc(Cl)c4)c34 [Desloratadine],scaled lipid accumulation score,[7],1.03 (active)
Cc1cccc(CN2CCN(C(c3ccccc3)c3ccc(Cl)cc3)CC2)c1 (stereo not drawn) [Meclizine hydrochloride],scaled lipid accumulation score,[3],0.376 and 0.485
Clc1ccc2c(c1)CCc1cccnc1C2=C1CCNCC1 [Desloratidine],scaled lipid accumulation score,[7],0.46
CCCCC/C=C/C/C=C/C/C=C/C/C=C/CCCC(=O)Oc1ccc2ccc(=O)oc2c1 [7-hydroxycoumarinyl Arachidonate],scaled lipid accumulation score,[1],≤ 0
CC(C)(C)c1nc2c3cc[nH]c(=O)c3c3cc(F)ccc3c2[nH]1 [Merck -5 (10 mM)],scaled lipid accumulation score,[3],0.114
CC(C)(C)c1nc2c3cc[nH]c(=O)c3c3cc(F)ccc3c2[nH]1 [Merck -5 (2 mM)],scaled lipid accumulation score,[6],≤ -0.005
CC(C)(C)c1nc2c3cc[nH]c(=O)c3c3cc(F)ccc3c2[nH]1 [Merck -5 (0.4 mM)],scaled lipid accumulation score,[5],≤ -0.005
CC(C)(C)c1nc2c3cc[nH]c(=O)c3c3cc(F)ccc3c2[nH]1 [JAK Inhibitor I],scaled lipid accumulation score,[2],≤ 0
